A selection: hits, their analogues and other compounds. The true share with any hit is near 2.8%.
PAX8 inh HTS – PAX8 transcriptional activity inhibition; RMG-I TPO-luciferase reporter, SteadyGlo, 24 h; inhibition, % at 12.6 µM; hit rate 1.2% among 360,000;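 active = mean replicate inhibition at least 60% with every replicate also reaching 60%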;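 note: luciferase light reporting Pax8 driven TPO promoter activity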
HIF-2a block – inhibitors of HIF-2a. AID 624352. hit rate 0.72% among 360,000. 786-0 RCC cells HIF-2a reporter, luciferase luminescence, overnight. inhibition, % at 18.8 µM;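 active = inhibition of the luminescence signal of 40% or more relative to plate controls, in a single-dose primary screen at 18.75 µM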
MITF TRPM1 inh – reduces MITF-dependent TRPM1 promoter luciferase signal; SK-MEL-5 TRPM1 promoter luciferase, 24 h; inhibition, % at 12.5 µM; hit rate 0.83% among 330,000;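 active = mean inhibition across replicates of 60% or more, whatever share of single replicates reaches that level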
EBV LMP1 NFkB – reduces LMP1-driven NF-kappaB luciferase signal; LMP1-induced NF-kappaB luciferase reporter cells, luminescence; hit rate 0.69% among 350,000; inhibition, % at 12.5 µM; in the data active = inhibition above about 41%
Peg3 prom inh-1 – reduces Peg3 promoter-driven luciferase expression in HeLa; inhibition, % at 20 µM; hit rate 1.7% among 360,000; HeLa PEG-Prom luciferase reporter, luminescence, overnight;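 active = inhibition of at least 50% at 20 µM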
Shn3 inh set2 – reduces Shn3 3'UTR luciferase signal in osteoblasts; Clone20 osteoblast Shn3 3'UTR firefly luciferase, 24 h; inhibition, % at 12.5 µM; hit rate 0.52% among 360,000;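 active = mean inhibition of at least 75% with every replicate also reaching 75%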
Peg3 prom inh-2 – confirmation of Peg3 promoter inhibitors. shares compounds with Peg3 prom inh-1. HeLa PEG-Prom luciferase reporter, luminescence, overnight. inhibition, % at 20 µM. hit rate 84% among 1,300. AID 602417;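 active = at 20 µM dose, 40% or more inhibition averaged across four replicates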
Each line names hits and unclear results; the compound was inactive in the other large screens (follow-up assays come after a bar, where shown); ! = repeats disagree.

Cn1cc(CN2CCCC(C(=O)Nc3ccc(-c4cccc(F)c4)cc3)C2)cn1 (stereo not given)	Peg3 prom inh-1 53 | Peg3 prom inh-2 77
Cc1ccc(C(C[N+](=O)[O-])Sc2ccc(N)cc2)cc1 (stereo not given)	MITF TRPM1 inh 68, Peg3 prom inh-1 106 (no result: Shn3 inh set2) | Peg3 prom inh-2 97
O=C(CCCN1C(=O)/C(=C\c2cccs2)SC1=S)NNC(=O)c1ccncc1	none
COC(=O)C1=C(CN2CCCc3ccccc32)NC(=O)NC1c1ccc(F)cc1 (stereo not given)	HIF-2a block 63, MITF TRPM1 inh 87, Peg3 prom inh-1 81 (no result: PAX8 inh HTS) | Peg3 prom inh-2 67
Cn1cc(CN2CCCC(C(=O)Nc3cccc(-n4cccn4)c3)C2)cn1 (stereo not given)	none
C[C@H](CO)N1C[C@H](C)[C@H](CN(C)Cc2ccc3c(c2)OCO3)OCCCC[C@H](C)Oc2ccc(NC(=O)CCCN(C)C)cc2C1=O	none (no result: HIF-2a block, MITF TRPM1 inh, EBV LMP1 NFkB, Peg3 prom inh-1, Shn3 inh set2)
CC1CCCN(c2ncnc3c2cnn3-c2ccc(Cl)cc2)C1 (stereo not given)	PAX8 inh HTS 76, HIF-2a block 82, MITF TRPM1 inh 92, EBV LMP1 NFkB 60, Peg3 prom inh-1 73 | Peg3 prom inh-2 86
C[C@@H]1CN([C@@H](C)CO)C(=O)Cc2cc(N(C)C)ccc2O[C@@H]1CN(C)S(=O)(=O)c1cccs1	none (no result: HIF-2a block, MITF TRPM1 inh, EBV LMP1 NFkB, Peg3 prom inh-1, Shn3 inh set2)
CCOC(=O)c1c(NC(=O)COc2ccccc2F)sc2c1CC(C)(C)NC2(C)C	MITF TRPM1 inh 71, Peg3 prom inh-1 86 | Peg3 prom inh-2 80
O=C(C[C@H]1CC[C@H]2[C@@H](COC[C@H](O)CN2S(=O)(=O)c2ccccc2)O1)Nc1ccc(-c2ccccc2)cc1	none (no result: HIF-2a block, MITF TRPM1 inh, EBV LMP1 NFkB, Peg3 prom inh-1, Shn3 inh set2)
CCC(O)(CC)C(=O)NN(C(=O)CCl)c1ccccc1	none
O=C(C[C@@H]1CC[C@H](NC(=O)C2CC2)[C@H](CO)O1)NCCCN1CCOCC1	none (no result: HIF-2a block, MITF TRPM1 inh, EBV LMP1 NFkB, Peg3 prom inh-1, Shn3 inh set2)
Cc1cccc(/C=C2/Sc3ccc(C(=O)NCCN4CCCC4)cc3NC2=O)c1	MITF TRPM1 inh 89, Peg3 prom inh-1 94 | Peg3 prom inh-2 100
COc1ccc2c(c1)C=C([C@@H]1C[C@H]3CN(c4ccccc4)C(=O)[C@]34CCCN14)CO2	Peg3 prom inh-1 71 | Peg3 prom inh-2 53
O=C(Nc1nc2cc3c(cc2s1)OCCO3)C1=COCCO1	PAX8 inh HTS 94, HIF-2a block 80, MITF TRPM1 inh 91, EBV LMP1 NFkB 81, Peg3 prom inh-1 97, Shn3 inh set2 88 | Peg3 prom inh-2 82
Cc1c(CCOC(=O)c2ccc(Cl)cc2Cl)sc[n+]1CC(=O)c1ccc(Br)cc1	none
O=C(COc1ccc(S(=O)(=O)N2CCCC2)cc1)N1CCN(c2ccccc2F)CC1	none
CC(=O)c1ccccc1-c1csc2ncnc(Sc3nnnn3C)c12	PAX8 inh HTS 86, Peg3 prom inh-1 54 | Peg3 prom inh-2 inactive
Cc1cc(C)cc(Cn2ncc(Cl)c(Cl)c2=O)c1	none (no result: HIF-2a block, MITF TRPM1 inh, EBV LMP1 NFkB, Peg3 prom inh-1, Shn3 inh set2)
CCOC(=O)c1c(NC(=O)c2ccc(S(=O)(=O)N3CCOCC3)cc2)sc2c1CC(C)(C)NC2(C)C	Peg3 prom inh-1 53 | Peg3 prom inh-2 inactive
Oc1c(Br)cc(Br)c2cccnc12	Peg3 prom inh-1 50 | Peg3 prom inh-2 59
COc1ccc(CN2C[C@H](C)[C@@H](OC)CN(C)C(=O)c3ccc(NC(=O)c4nc5ccccc5s4)cc3OC[C@H]2C)cc1	none (no result: HIF-2a block, MITF TRPM1 inh, EBV LMP1 NFkB, Peg3 prom inh-1, Shn3 inh set2)
CCN1CCN(Cc2ccc(NC(=O)c3cc(NC(=O)c4ccno4)cc(OC)c3)cc2C(F)(F)F)CC1	Peg3 prom inh-1 62! | Peg3 prom inh-2 48
CC(C)NC(=O)N(C)C[C@@H]1OCCCC[C@@H](C)Oc2ccc(NC(=O)CCC(F)(F)F)cc2C(=O)N([C@H](C)CO)C[C@@H]1C	none (no result: HIF-2a block, MITF TRPM1 inh, EBV LMP1 NFkB, Peg3 prom inh-1, Shn3 inh set2)
O=C(NC(=O)c1ccccc1)Nc1ccccn1	PAX8 inh HTS 85, HIF-2a block 75, MITF TRPM1 inh 81, EBV LMP1 NFkB 71, Peg3 prom inh-1 90 | Peg3 prom inh-2 77
CC(=O)CCc1ccc(Oc2nc(-c3cccnc3)nc3ccccc23)cc1	Peg3 prom inh-1 66 | Peg3 prom inh-2 inactive
CCN1CCN(CCNC(=O)c2ccc(/C=C3\Sc4ccccc4N(Cc4ccccc4F)C3=O)cc2)CC1	Peg3 prom inh-1 109 | Peg3 prom inh-2 99
CC(C)NC(=O)N(C)C[C@H]1Oc2ccc(NC(=O)CCCN(C)C)cc2CC(=O)N([C@@H](C)CO)C[C@@H]1C	none (no result: HIF-2a block, MITF TRPM1 inh, EBV LMP1 NFkB, Peg3 prom inh-1, Shn3 inh set2)
COc1ccccc1NC(=O)N(C)C[C@@H]1OCc2ccccc2-c2ccccc2C(=O)N([C@H](C)CO)C[C@@H]1C	none (no result: HIF-2a block, MITF TRPM1 inh, EBV LMP1 NFkB, Peg3 prom inh-1, Shn3 inh set2)
COc1ccc(NC(=O)c2cc3c(CO)cnc(C)c3oc2=Nc2cccc(F)c2)c(OC)c1	EBV LMP1 NFkB 47, Peg3 prom inh-1 59 | Peg3 prom inh-2 inactive
COc1cc2c(cc1OC)C(SC)=NC1(CCCC1)C2	MITF TRPM1 inh 87, Peg3 prom inh-1 64 | Peg3 prom inh-2 inactive
O=C(Cc1ccncc1)NCC[C@H]1CC[C@@H](NC(=O)C2CCC2)[C@@H](CO)O1	none (no result: HIF-2a block, MITF TRPM1 inh, EBV LMP1 NFkB, Peg3 prom inh-1, Shn3 inh set2)
COc1cc2c(cc1OC)C(C1C(=O)CC(C)(C)CC1=O)N(C(=O)CCl)CC2 (stereo not given)	none
Cc1nc(NC(=O)/C=C/c2ccccc2)sc1C(=O)Nc1ccc(Cl)cc1	Peg3 prom inh-1 53 | Peg3 prom inh-2 inactive
COc1ccc(-c2cc3c(=O)n(CC(=O)NCCCN4CCC(N5CCCCC5)CC4)ncn3n2)cc1	none
O=C(N[C@H]1CC[C@H](CCn2cc(Cc3ccccc3)nn2)O[C@H]1CO)c1cnccn1	none (no result: HIF-2a block, MITF TRPM1 inh, EBV LMP1 NFkB, Peg3 prom inh-1, Shn3 inh set2)
CN(C(=O)COC(=O)/C=C/c1cccc([N+](=O)[O-])c1)C1CCS(=O)(=O)C1 (stereo not given)	Peg3 prom inh-1 51 | Peg3 prom inh-2 62
NC(=O)C1CCN(C2=C(Cl)C(=O)c3ccccc3C2=O)CC1	HIF-2a block 94, MITF TRPM1 inh 88, EBV LMP1 NFkB 78, Peg3 prom inh-1 73, Shn3 inh set2 98 (no result: PAX8 inh HTS) | Peg3 prom inh-2 98
Cc1ccc(-n2[nH]c(=O)c(-c3ccccn3)c2C)cc1	PAX8 inh HTS 75, HIF-2a block 73, MITF TRPM1 inh 83, EBV LMP1 NFkB 66, Peg3 prom inh-1 73 | Peg3 prom inh-2 59
CS(=O)(=O)c1ccc(C(=O)NCCN2C(=O)S/C(=C\c3cccnc3)C2=O)cc1[N+](=O)[O-]	MITF TRPM1 inh 69, Peg3 prom inh-1 99 | Peg3 prom inh-2 54
Cc1ccc(S(=O)(=O)Nc2cccc3c2O[C@H](CN(C)S(=O)(=O)c2cccs2)[C@@H](C)CN([C@@H](C)CO)C3=O)cc1	none (no result: HIF-2a block, MITF TRPM1 inh, EBV LMP1 NFkB, Peg3 prom inh-1, Shn3 inh set2)
C[C@H](O)C#Cc1ccc2c(c1)O[C@H](CN(C)C(=O)Nc1ccccc1)[C@H](C)CN([C@@H](C)CO)S2(=O)=O	none (no result: HIF-2a block, MITF TRPM1 inh, EBV LMP1 NFkB, Peg3 prom inh-1, Shn3 inh set2)
CCCC#Cc1ccc([C@@H]2[C@H](CO)N3C(=O)CN(C(=O)NC4CCCC4)C[C@@H]23)cc1	none (no result: HIF-2a block, MITF TRPM1 inh, EBV LMP1 NFkB, Peg3 prom inh-1, Shn3 inh set2)
